About 3,700 (7%) of roughly 53,000 sequences were called active.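 How the source made its calls: active means gene knockdowns whose robust z-score for IL-1 alpha signal is at least 2 or at most -2, so actives lie on both sides; inactive means the rest.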 The sample as a whole holds a higher share of actives than the screen did.

The nature of this assay: Components of the Cytosolic LPS Sensing Pathway: Gene Identification via Genome-wide siRNA Screen.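 Further: robust z of the log signal after scaling to non-targeting control siRNA wells of the plate.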 Conditions: RAW264.7 macrophages, IL-1a HTRF, actives lie on both sides, screened at 100 nM (by protocol), cells primed 5 h with Pam3CSK4 first. In short, it runs like this: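 Read-out: IL-1a HTRF on supernatant, divided by plate negative-control median ×100, log-transformed and converted to robust z-score. Cells were RAW264.7 given 100 nM siRNA, Pam3CSK4-primed 5 hours, then LipidA-transfected 24 hour.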
For orientation: In TR-FRET formats the signal depends on donor and acceptor labels being close together.
Turning to GGUUGGACAAAAAGAAUCUTT against Ifngr1, the z-score is 0.507 (inactive).

For GCCCGAAAAAGAGAACUGATT against Wbp11, the z-score is 0.056 (inactive).

Take GCACAGAGGUCAGUUAAAGTT against St8sia3: the z-score was 1 (inactive).

As to GGCAUUUGUAAUUCCAGUUTT against Spata33, the z-score is 0.456 (inactive).

Turning to GGUACCAAUUGAAGAUAUATT against Ncoa7, the z-score is 2.2 (active).

As to GCUUUACCUCCUAUUAAUATT against Rgs9bp, the z-score was -0.91 (inactive).

For GGAACUCAUGUGAAGCUCCTT against Ssu72, the z-score was -0.544 (inactive).

GGUGGGAAGAUAGAUAAAATT against Mamstr: the z-score is 3.28 (active).

For the sequence GGGACUGGAUUUCUGUAUUTT against Derl1, the z-score was -0.694 (inactive).

As for GGGCUUCAAACCCACAGAATT against Nova2, the z-score is -1.19 (inactive).

For GAAUGUCUGAGCAAGGAGGTT against Arpp21, the z-score is 0.227 (inactive).

Take “GGUCUACAGCUACCUGAAUTT against Npc2”: the z-score was 0.105 (inactive).

As for GGAAGCUUACAUUGUGAAGTT against Unc5c, the z-score is -0.735 (inactive).

Consider GCGCAGAUAUCCUGGUUUGTT against Dhx36, for which the z-score is 2.28 (active).

Consider GGGAGUUUGAUUCUGACUCTT against Ank3, for which the z-score was -0.264 (inactive).

Turning to GCCACUGUUUGAUCUGAAATT against Fhod1, the z-score was 0.943 (inactive).

For the sequence GGUUAACCUGAGAAAAAUGTT against Mkrn1, the z-score is 0.734 (inactive).

Turning to GGCUCAGUAAGGACUCUGATT against Tac2, the z-score is 1.24 (inactive).

For the sequence GGAAAAUCUCCGUUGUCUCTT against Acin1, the z-score is -2.76 (active).

In the case of GGAUCAUGGAUAUACCACCTT against Smarcb1, the z-score was -1.72 (inactive).

As to CCGCCAGACCUUCAUUACCTT against Chia1, the z-score is -0.515 (inactive).

For CCAGGGUGGUCUUUUGAAGTT against Eif1, the z-score is -1.66 (inactive).

With GGCAGUAAGAACUACUAAATT against Ric1, the z-score was 2.65 (active).

As to GGACAAAGAGAAUGAUGGATT against Cdc25b, the z-score is -1.68 (inactive).

Turning to GGAAGUUGGUGAGCUGGUATT against Ccl17, the z-score is 2.4 (active).

As for CCUUAUGGAUUUAGCAUCATT against Lamb3, the z-score was 0.917 (inactive).

For GGUUAAAAUUGGCUAAAUGTT against Sertm1, the z-score was 1.5 (inactive).

Turning to GCACAACAUCACGGUGAACTT against Adcy5, the z-score was -0.672 (inactive).

Turning to GGACUUUGUACAUUGUUUUTT against Actb, the z-score is 2.2 (active).

For GCAGUCGCUUUGUUUUAUATT against Olfr1204, the z-score is -0.225 (inactive).

As for GGAGACACAAAAGAAGAUATT against Sec14l4, the z-score is -0.359 (inactive).

Regarding GGAAUUUUGCCAGCAAAUGTT against Edaradd, the z-score is 0.624 (inactive).

Regarding GGCAUUUCUGUUCUGUAAGTT against Sh3bgrl, the z-score was -0.783 (inactive).

In the case of GUCAUGGUAGGGAUUUACATT against Taar4, the z-score was -2.83 (active).

GGAUGAUUGCUGACGUGGATT against Bax: the z-score was 0.299 (inactive).

GGUCUUCCAGAACAAUUACTT against Prtn3: the z-score was 0.439 (inactive).

For the sequence GGCCUGUUUUUGCAUUUUATT against 9030612E09Rik, the z-score is -0.0316 (inactive).

For GGACGUGUUUUACAAAUACTT against Srsf1, the z-score was -0.979 (inactive).

As to CCUGUUUAGCAUCUGGGAGTT against Gpr1, the z-score is 6.24 (active).

With CCAGUAUCUAAUUGGAAUATT against Paqr8, the z-score was 2.07 (active).

For CCCUAAUAAAUUCCAAAUCTT against H2-Ke6, the z-score is 1.81 (inactive).

In the case of CCAGGUGUAUAAUAAGAUGTT against Atp8b3, the z-score was 0.271 (inactive).

As to GGAGUACCUGUGGUGCAUUTT against Ahcy, the z-score was 0.213 (inactive).

On to CCCAACUGUCAAAUAAUCCTT against Eddm3b, for which the z-score was 0.0505 (inactive).

Consider GGGUGUCAUAUAUAUUGCUTT against Gpr83, for which the z-score is 0.889 (inactive).

With GGUCAACAGAAUGAAAAAUTT against Runx1t1, the z-score was -0.211 (inactive).

Regarding GGGUUACCAGACUAACAAATT against Stfa3, the z-score was 0.763 (inactive).

As for GGGAUAUCAAAGCAAAAAUTT against Rab8a, the z-score is -0.578 (inactive).

In the case of GCAAAUCAUUUAGGACCCATT against Amer2, the z-score is -2.54 (active).

For the sequence GGAGGAAAUGAAAACCUUUTT against Cep89, the z-score was -0.823 (inactive).

GCUACCGUGGGCGAUGUAATT against Dbi: the z-score was -0.37 (inactive).

In the case of UCUUUGUGAUUUCGAAGCCTT against Slc17a9, the z-score was 2.31 (active).

In the case of CGUACCACACGAUGAAUAGTT against Pou4f1, the z-score is -0.525 (inactive).

Consider GCGCGAUAGAUUUUGUUUATT against Ier5l, for which the z-score was -0.427 (inactive).

With GUGGAAAUUAAUCUGGGUUTT against Tmem191c, the z-score was 0.394 (inactive).

As to GGCUCUUACUUCAUCACUATT against Casp4, the z-score was -1.9 (inactive).

Take CCACUAUGUUCUGUGGCAATT against Olfr736: the z-score is -2.33 (active).

GCGCAAUAAUCAGACGGUUTT against Zhx2: the z-score is -0.624 (inactive).

In the case of GCCCUACCCUCAUCAUAAATT against Tmem94, the z-score is -1.36 (inactive).

In the case of GGAAUAAGGCGAGUUGGAATT against Serbp1, the z-score was 0.493 (inactive).

With GCUGUCCUUCUAUAACCCATT against Frmd5, the z-score was -1.68 (inactive).

Turning to GCAGCUGCACUAAAGAACGTT against Dlg1, the z-score was 2.9 (active).

As for GGUCCUUAUCGCUUGGAUGTT against Vwa8, the z-score is -0.202 (inactive).

Regarding CGACCCUACAGAGGACAUUTT against Pik3r6, the z-score was 0.135 (inactive).

For GGUGGUGAACUGUUUGACCTT against Pnck, the z-score is -1.58 (inactive).

With GCGACACAUUCGAUCUCAGTT against Mecom, the z-score is 4.11 (active).

GCUGAACCUGCAGCACAUCTT against Mettl7a2: the z-score was -0.0665 (inactive).

For the sequence GCGUGGAUUACAUUUCUCUTT against Depdc1a, the z-score is 0.392 (inactive).

GGUGUACUGAUUUUGAAGATT against Msh3: the z-score is 0.858 (inactive).

The record behind these values is PubChem BioAssay AID1508600 (Functional Genomics Laboratory (NCATS/FGL), 2020).
